Data on twelve molecules can be found in PubChem BioAssay (Tox21).

Each structure is given as a SMILES string. Values without a mark were called inactive. Inconclusive results are not listed. Active and inactive are the calls of the source. The call rests on the fitted dose curve; in most records, active means well fitted curve in the direction sought with a large enough effect in the repeat runs; inconclusive means weak or mixed curves; inactive means no such curve, though single readings can be large; an effect the other way counts as inactive or inconclusive.

A short description of assay [1]: Caspase-3/7 induction in HepG2 cells by small molecules, qHTS assay (AID 1346978). Further: nearly all actives have a fitted effect of over 15% in size. The gist of the method:
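Wild-type HepG2 cells (2,000/well) were settled 5 h at 37 C, 5% CO2, then exposed to compounds in DMSO for 17 h. Caspase-3/7 activity was read by luminescence 30 min after adding Caspase-Glo 3/7 reagent at room temperature.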

Assay [2] can be described thus: Caspase-3/7 induction in CHO-K1 cells by small molecules, qHTS cell viability counter screen (AID 1346979). Further: nearly all actives have a fitted effect of over 35% in size. Further: potency means the concentration at half of the fitted maximal effect. In outline: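 Wild-type CHO-K1 cells were seeded at 1,500 per well, rested 5hr at 37 C, then exposed to compounds in DMSO. After 16hr, CellTiter-Fluor reagent was added and fluorescence read 1hr later as the viability measure.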
(In general: In qHTS, concentration-response curves come from the screen itself.)

The nature of assay [3]: Caspase-3/7 induction in CHO-K1 cells by small molecules, qHTS assay (AID 1346980). Further: nearly all actives have a fitted effect of over 15% in size. In outline: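 Wild-type cells were seeded at 1,500 per well and settled 5 hr at 37 C, 5% CO2, then exposed to DMSO-dissolved compounds for 17 hr. Caspase-Glo 3/7 reagent was added, and luminescence was read after 30min at room temperature.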
Assay [4] in a line: Caspase-3/7 induction in HepG2 cells by small molecules, qHTS cell viability counter screen (AID 1346981). Further: series mostly up to about 92 µM; nearly all actives have a fitted effect of over 30% in size. The gist of the method:
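Steps: seed 2,000 HepG2 cells per well; incubate 5 hr at 37 C; pin-add compounds in DMSO; incubate 16 hr; add CellTiter-Fluor; after 1 hr at 37 C and 5% CO2, read fluorescence.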

Assay [5] addresses Nuclear receptor subfamily 1 group I member 2 (Rattus norvegicus) (UniProt Q9R1A7). As to the kind of experiment: Rat pregnane X receptor (rPXR) activation by small molecules, qHTS assay (AID 1346983). Further: nearly all actives have a fitted effect of over 20% in size. The note with it: rPXR luciferase reporter cells, One-Glo luminescence, 24 h; max activation: active compounds read high. The gist of the method: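 Cell-based rPXR luciferase reporter assay, 2,000 cells per well, rested 5hr at 37 C before compound addition in DMSO, then 24 hr at 37 C. One-Glo reagent was added and luminescence read after 30 min at room temperature.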

Assay [6] addresses Nuclear receptor subfamily 1 group I member 2 (Homo sapiens) (UniProt O75469). Kind of assay: CYP3A4 induction through human pregnane X receptor (PXR) by small molecules, qHTS assay (AID 1346984). Further: nearly all actives have a fitted effect of over 40% in size. In outline: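 Steps: seed DPX-2 cells, 5 hr at 37C; pin-transfer compounds; 24 hr at 37C; add Luciferin-IPA (3uM final), 3 hr at 37C; add One-Glo, 30 min RT; read luminescence.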
Assay [7] has the same target. As to the kind of experiment: Human pregnane X receptor (PXR) activation by small molecules, qHTS assay (AID 1346985). Further: nearly all actives have a fitted effect of over 40% in size. The gist of the method:
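DPX-2 cells (HepG2 co-transfected with a PXR response element and a CYP3A4-promoter luciferase construct) were seeded at 2,000 per well, rested 5 hr at 37C, then exposed to DMSO-dissolved compounds for 24 hr. Activation was read as luciferase luminescence.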

Assay [8] deals with Cytochrome P450 2D6 (Homo sapiens) (UniProt P10635). Kind of assay: Cytochrome P450 Family 2 Subfamily D Member 6 (CYP2D6) small molecule antagonists: luciferase reporter qHTS assay (AID 1671196). Further: series mostly up to about 120 µM; nearly all actives have a fitted effect of over 50% in size. The gist of the method:
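P450-Glo format: CYP2D6 converts a proluciferin substrate to luciferin in an NADPH-driven reaction lasting 1 h at room temperature. Light output, proportional to CYP2D6 activity, reflects interference by test chemicals.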
(In a reporter assay the amount or activity of a reporter protein is the signal.)

In assay [9] the target is Cytochrome P450 2C19 (Homo sapiens) (UniProt P33261). As to the kind of experiment: Cytochrome P450 Family 2 Subfamily C Member 19 (CYP2C19) small molecule antagonists: luciferase reporter qHTS assay (AID 1671197). Further: nearly all actives have a fitted effect of over 65% in size. Further: potency means the concentration at half of the fitted maximal effect. On activity change, negative = inhibition: series mostly up to about 120 µM. In outline:
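Enzyme-substrate mix with proluciferin substrate (P450-Glo CYP2C19 system) preincubated with compounds 10 min at room temperature; NADPH regeneration solution added, 37C for 1 h; detection reagent stops reaction, luminescence read after 20 min. Ketoconazole positive control.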

Assay [10] deals with Cytochrome P450 2C9 (Homo sapiens) (UniProt P11712). Kind of assay: Cytochrome P450 Family 2 Subfamily C Member 9 (CYP2C9) small molecule antagonists: luciferase reporter qHTS assay (AID 1671198). Further: nearly all actives have a fitted effect of over 50% in size. Further: potency means the concentration at half of the fitted maximal effect. On activity change, negative = inhibition: series mostly up to about 120 µM. The gist of the method: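 CYP2C9 activity was measured with a P450-Glo proluciferin substrate. Enzyme–substrate mix was held with compound for 10 min at room temperature, then NADPH regeneration solution was added for 1 h at 37C. Luciferin product was read as luminescence.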
Chain of Cytochrome P450 2C9 (Homo sapiens) (P11712 whole entry, looked up): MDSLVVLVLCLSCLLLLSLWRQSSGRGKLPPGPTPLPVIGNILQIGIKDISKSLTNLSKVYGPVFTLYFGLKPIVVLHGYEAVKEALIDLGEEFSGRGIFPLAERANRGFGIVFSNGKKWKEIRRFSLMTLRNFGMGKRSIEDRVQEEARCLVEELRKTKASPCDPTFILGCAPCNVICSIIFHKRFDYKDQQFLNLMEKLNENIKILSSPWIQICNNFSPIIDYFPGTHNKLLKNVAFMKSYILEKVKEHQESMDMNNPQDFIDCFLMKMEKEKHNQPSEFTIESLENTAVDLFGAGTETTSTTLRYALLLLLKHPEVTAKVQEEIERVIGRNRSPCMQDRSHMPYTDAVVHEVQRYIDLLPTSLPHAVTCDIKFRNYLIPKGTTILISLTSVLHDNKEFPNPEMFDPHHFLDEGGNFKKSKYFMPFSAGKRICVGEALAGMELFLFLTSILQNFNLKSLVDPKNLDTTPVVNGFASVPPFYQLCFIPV

For assay [11], the target named is Voltage-gated inwardly rectifying potassium channel KCNH2 (Homo sapiens) (UniProt Q12809). As to the kind of experiment: Human Ether-a-go-go-Related Gene (hERG) channel small molecule antagonists: fluorescence cell-based qHTS assay (AID 1671200).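 Further: hERG-expressing U2OS cells given a thallium stimulus after FluxOR II dye loading; series mostly up to about 77 µM; nearly all actives have a fitted effect of over 50% in size.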 In outline: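 U2OS cells expressing the channel were plated at 1000 cells/well, incubated overnight at 37 C, then loaded with FluxOR II thallium-sensitive dye for 1 h at room temperature in the dark, with a further 10 min at room temperature before stimulation.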
Chain of Voltage-gated inwardly rectifying potassium channel KCNH2 (Homo sapiens) (Q12809 whole entry, looked up): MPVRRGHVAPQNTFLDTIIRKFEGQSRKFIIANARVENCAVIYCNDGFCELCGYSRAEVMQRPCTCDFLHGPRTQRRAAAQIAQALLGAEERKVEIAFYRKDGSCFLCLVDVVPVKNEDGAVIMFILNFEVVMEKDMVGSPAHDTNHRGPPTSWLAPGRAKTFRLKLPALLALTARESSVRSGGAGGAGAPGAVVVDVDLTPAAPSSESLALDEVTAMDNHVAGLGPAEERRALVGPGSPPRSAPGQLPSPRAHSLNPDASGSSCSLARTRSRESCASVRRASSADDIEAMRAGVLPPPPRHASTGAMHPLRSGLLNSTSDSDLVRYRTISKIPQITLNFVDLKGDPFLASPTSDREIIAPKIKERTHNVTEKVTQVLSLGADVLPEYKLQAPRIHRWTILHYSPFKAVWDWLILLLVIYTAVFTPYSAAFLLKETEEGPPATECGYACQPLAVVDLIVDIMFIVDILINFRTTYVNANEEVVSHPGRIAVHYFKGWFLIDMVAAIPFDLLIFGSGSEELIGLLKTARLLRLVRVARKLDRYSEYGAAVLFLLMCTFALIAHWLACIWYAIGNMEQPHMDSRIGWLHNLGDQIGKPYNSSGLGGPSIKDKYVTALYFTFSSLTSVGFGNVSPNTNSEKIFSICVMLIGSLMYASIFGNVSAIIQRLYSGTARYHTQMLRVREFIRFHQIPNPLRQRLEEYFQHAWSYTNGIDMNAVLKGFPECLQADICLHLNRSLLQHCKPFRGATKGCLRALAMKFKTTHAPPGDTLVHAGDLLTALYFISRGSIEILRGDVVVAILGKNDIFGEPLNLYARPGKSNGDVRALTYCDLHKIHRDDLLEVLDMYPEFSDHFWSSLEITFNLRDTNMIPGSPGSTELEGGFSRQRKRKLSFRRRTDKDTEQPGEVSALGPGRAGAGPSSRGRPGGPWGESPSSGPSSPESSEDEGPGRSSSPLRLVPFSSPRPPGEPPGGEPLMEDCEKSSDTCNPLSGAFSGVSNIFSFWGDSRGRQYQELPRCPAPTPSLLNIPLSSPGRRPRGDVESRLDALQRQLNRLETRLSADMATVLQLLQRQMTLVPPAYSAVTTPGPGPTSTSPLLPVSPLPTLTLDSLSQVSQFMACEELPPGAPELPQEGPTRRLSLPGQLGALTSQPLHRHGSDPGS
In general terms: The hERG channel carries a current that helps repolarise heart muscle cells.

Assay [12] addresses Cytochrome P450 3A4 (Homo sapiens) (UniProt P08684). As to the kind of experiment: Cytochrome P450 Family 3 Subfamily A Member 4 (CYP3A4) small molecule antagonists: luciferase reporter qHTS assay (AID 1671201). Further: series mostly up to about 120 µM; nearly all actives have a fitted effect of over 50% in size. In outline: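 P450-Glo CYP3A4 system with proluciferin substrate; compounds preincubated 10 min RT with enzyme-substrate mix, then NADPH regeneration added for 1 h RT. Detection reagent 20 min, luminescence read as relative luminescence units.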

The target of assay [13] is Cytochrome P450 1A2 (Homo sapiens) (UniProt P05177). Kind of assay: Cytochrome P450 Family 1 Subfamily A Member 2 (CYP1A2) small molecule antagonists: luciferase reporter qHTS assay (AID 1671199). Further: nearly all actives have a fitted effect of over 50% in size. Further: potency means the concentration at half of the fitted maximal effect. On activity change, negative = inhibition: series mostly up to about 120 µM. The gist of the method: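 Inhibition of CYP1A2 conversion of proluciferin to luciferin, detected by luminescence. Reaction run 1 h at room temperature with NADPH regeneration after brief compound preincubation.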
Chain of Cytochrome P450 1A2 (Homo sapiens) (P05177 whole entry, looked up): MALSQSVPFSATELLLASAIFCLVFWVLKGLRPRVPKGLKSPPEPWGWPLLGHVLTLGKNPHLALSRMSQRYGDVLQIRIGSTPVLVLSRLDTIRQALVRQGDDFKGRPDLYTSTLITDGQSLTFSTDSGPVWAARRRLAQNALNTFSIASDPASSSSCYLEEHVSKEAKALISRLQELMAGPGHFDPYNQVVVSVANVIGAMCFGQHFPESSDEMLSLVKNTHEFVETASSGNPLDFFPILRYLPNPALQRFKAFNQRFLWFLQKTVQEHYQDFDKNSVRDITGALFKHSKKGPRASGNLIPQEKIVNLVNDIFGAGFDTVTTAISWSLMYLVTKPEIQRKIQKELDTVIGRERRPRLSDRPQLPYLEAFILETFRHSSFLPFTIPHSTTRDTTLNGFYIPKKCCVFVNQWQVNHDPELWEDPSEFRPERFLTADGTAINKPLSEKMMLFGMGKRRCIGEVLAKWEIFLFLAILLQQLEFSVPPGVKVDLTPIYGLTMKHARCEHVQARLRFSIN

The target in assay [14] is Nuclear receptor subfamily 1 group I member 2 (Homo sapiens) (UniProt O75469). Kind of assay: Human pregnane X receptor (PXR) small molecule agonists, qHTS assay (AID 1346982). Further: nearly all actives have a fitted effect of over 35% in size. Further: potency means the concentration at half of the fitted maximal effect. The gist of the method:
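Agonist mode qHTS: PXR-Luc HepG2 cells plated 5 hr before DMSO-dissolved compounds were pinned in, cultured 24 hr at 37 C, 5% CO2; ONE-Glo luminescence readout.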
On the % scale 0 is the no-effect control and ±100 the full control effect.

Chain of Nuclear receptor subfamily 1 group I member 2 (Homo sapiens) (O75469 whole entry, looked up): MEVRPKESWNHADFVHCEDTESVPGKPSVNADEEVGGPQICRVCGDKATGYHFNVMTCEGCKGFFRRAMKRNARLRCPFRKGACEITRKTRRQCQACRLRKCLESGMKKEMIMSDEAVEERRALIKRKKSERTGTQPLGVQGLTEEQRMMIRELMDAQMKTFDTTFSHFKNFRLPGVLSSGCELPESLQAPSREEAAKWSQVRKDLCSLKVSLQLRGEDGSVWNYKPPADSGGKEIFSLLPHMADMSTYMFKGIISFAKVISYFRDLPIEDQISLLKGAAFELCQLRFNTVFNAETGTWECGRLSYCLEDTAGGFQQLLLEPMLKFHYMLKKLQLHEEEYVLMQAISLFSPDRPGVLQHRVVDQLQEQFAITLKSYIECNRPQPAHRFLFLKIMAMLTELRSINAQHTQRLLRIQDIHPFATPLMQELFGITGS
Chain of Nuclear receptor subfamily 1 group I member 2 (Rattus norvegicus) (Q9R1A7 whole entry, looked up): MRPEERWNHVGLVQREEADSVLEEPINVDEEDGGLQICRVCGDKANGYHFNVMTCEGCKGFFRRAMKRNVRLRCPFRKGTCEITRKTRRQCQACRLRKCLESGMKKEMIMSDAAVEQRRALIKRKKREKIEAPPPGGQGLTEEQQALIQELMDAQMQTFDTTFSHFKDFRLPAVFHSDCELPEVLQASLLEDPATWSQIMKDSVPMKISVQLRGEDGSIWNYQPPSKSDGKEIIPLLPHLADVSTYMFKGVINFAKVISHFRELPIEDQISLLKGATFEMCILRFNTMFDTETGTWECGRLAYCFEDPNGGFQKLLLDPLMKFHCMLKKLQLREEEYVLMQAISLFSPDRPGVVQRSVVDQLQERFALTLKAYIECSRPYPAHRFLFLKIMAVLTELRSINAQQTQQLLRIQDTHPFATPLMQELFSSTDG
Chain of Cytochrome P450 2C19 (Homo sapiens) (P33261 whole entry, looked up): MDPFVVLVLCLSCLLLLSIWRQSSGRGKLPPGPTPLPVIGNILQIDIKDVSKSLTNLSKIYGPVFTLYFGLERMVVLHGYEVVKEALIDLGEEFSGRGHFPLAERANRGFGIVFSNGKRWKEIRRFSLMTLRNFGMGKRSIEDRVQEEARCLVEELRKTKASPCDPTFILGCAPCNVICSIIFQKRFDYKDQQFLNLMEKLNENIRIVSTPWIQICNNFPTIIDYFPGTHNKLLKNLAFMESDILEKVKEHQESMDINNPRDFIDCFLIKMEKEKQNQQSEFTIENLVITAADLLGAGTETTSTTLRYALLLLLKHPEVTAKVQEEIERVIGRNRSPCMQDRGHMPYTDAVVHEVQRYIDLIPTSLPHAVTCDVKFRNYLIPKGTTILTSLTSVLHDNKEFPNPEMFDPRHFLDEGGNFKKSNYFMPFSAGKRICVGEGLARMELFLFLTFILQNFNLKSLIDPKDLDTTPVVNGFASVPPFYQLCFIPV
Chain of Cytochrome P450 2D6 (Homo sapiens) (P10635 whole entry, looked up): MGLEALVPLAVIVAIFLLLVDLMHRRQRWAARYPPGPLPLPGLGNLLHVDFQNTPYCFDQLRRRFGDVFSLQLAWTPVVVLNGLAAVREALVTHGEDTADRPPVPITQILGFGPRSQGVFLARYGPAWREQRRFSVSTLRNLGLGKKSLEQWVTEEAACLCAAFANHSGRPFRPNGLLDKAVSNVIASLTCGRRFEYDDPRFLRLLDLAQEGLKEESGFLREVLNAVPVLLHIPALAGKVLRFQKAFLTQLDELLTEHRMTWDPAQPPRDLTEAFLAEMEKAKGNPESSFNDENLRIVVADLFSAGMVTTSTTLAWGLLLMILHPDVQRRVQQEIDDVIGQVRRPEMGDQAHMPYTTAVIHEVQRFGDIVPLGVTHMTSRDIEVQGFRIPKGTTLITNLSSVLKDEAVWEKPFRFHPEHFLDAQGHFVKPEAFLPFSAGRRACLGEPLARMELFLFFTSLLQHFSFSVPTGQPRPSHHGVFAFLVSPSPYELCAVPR
Chain of Cytochrome P450 3A4 (Homo sapiens) (P08684 whole entry, looked up): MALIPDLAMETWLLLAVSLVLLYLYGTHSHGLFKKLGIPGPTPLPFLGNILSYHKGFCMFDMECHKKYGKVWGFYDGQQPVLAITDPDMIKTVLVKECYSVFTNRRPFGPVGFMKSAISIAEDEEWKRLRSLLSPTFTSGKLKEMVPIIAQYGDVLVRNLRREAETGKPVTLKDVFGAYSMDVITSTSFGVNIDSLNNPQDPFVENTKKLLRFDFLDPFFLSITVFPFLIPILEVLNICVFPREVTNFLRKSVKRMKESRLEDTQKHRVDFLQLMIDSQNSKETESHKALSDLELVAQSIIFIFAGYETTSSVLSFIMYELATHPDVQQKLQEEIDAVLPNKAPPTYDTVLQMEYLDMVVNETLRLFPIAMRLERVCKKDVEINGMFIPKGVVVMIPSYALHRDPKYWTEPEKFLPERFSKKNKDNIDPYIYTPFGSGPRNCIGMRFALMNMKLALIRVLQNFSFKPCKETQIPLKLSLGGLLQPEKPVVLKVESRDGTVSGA

For `Cc1ccnc(NS(=O)(=O)c2ccc(N)cc2)n1`, the molecule was called inactive in [1] and in [3]. For the same molecule, the Potency entry in [2], in [4], in assay [6], in [7], in [8] and in [9] was “inactive” each time. Further, the Potency entry in [10], in assay [11] and in assay [12] was “inactive” each time. Also, the max activation in assay [5] is -0.793%.

As to `Nc1ccn([C@@H]2O[C@H](CO)[C@@H](O)C2O)c(=O)n1` (some centres not stated), the call in assay [1] and in [3] was inactive. Further, the Potency result in assay [2], in [4], in assay [7], in assay [8], in assay [10] and in [13] was “inactive” in each case. The Potency entry in assay [11] and in [12] was “inactive” in each case. Also, the max activation in assay [5] is -0.294%.

In the case of `COc1cc(C)nc(-n2nc(C)cc2OC)n1`, the molecule was classed as inactive in assay [1] and in assay [3]. The Potency entry in assay [2], in [4] and in assay [11] was “inactive” each time. In addition, the max activation in assay [5] was 0.673%.

In the case of `CN1CCN(c2cc3c(nn2)Oc2ccccc2N3C)CC1`, the caspase activation in assay [1] was -12.1% [at 19 µM]. Further, the values for the activity change, negative = cytotoxicity in [2] and in assay [4] were 3.04% [at 19 µM] and -0.441% [at 19 µM], respectively. In addition, the caspase-3/7 activation in [3] is -3.65% [at 19 µM]. Further, the max activation in assay [5] is 8.97%. The Potency entry in [6], in assay [7] and in [9] was “inactive” in each case. Moreover, the activity change, negative = inhibition in [10] was 2.38% [at 23.6 µM]; in assay [11], 0.457% [at 15.8 µM]; in assay [12] it was 7.5% [at 23.6 µM].

For `Cc1ccc(C(=O)c2ccccc2)cc1`, the molecule was called inactive in assay [1] and in assay [3]. Also, the Potency entry in assay [2], in [4], in assay [14] and in [12] was “inactive” in each case. The Potency in assay [9] is 10 µM (active); in assay [10], 31.7 µM (active).

`CCCc1nn(C)c2c(=O)[nH]c(-c3cc(S(=O)(=O)N4CCN(C)CC4)ccc3OCC)nc12`: the result in [1] and in [3] was inactive. For the same molecule, the Potency result in assay [2], in assay [4], in assay [8], in assay [9] and in assay [13] was “inactive” throughout. Besides, in assay [10], the Potency is 30.9 µM (active).

Take `NO`: the molecule was called inactive in assay [1] and in assay [3]. Moreover, the Potency result in assay [2], in assay [4] and in assay [11] was “inactive” in each case.

In the case of `O=C1c2ccccc2C(=O)c2cc(O)ccc21`, the call in assay [1] and in [3] was inactive. Also, the Potency entry in assay [2] and in [11] was “inactive” in each case. Also, the Potency was 17.2 µM (active) in assay [14], 22.5 µM (active) in assay [9], 25.2 µM (active) in assay [10] and 7.11 µM (active) in [13].

For the molecule `COCCOC[C@H](CC1(C(=O)NC2CCC(C(=O)O)CC2)CCCC1)C(=O)Oc1ccc2c(c1)CCC2` (some centres not stated), the molecule was called inactive in assay [1] and in assay [3]. In [2], the Potency was 54.5 µM (active). The Potency entry in [14], in assay [8], in assay [9], in assay [10], in [13] and in assay [11] was “inactive” each time.

As to `CCOc1ccccc1OCC`, the outcome in assay [1] and in [3] was inactive. For the same molecule, the Potency entry in [2], in [4] and in assay [11] was “inactive” each time. Moreover, the Potency in [9] was 71 µM (active).

`CCCOC(=O)CC`: the molecule was classed as inactive in assay [1] and in [3]. For the same molecule, the Potency entry in assay [2], in assay [4], in assay [8], in assay [9], in assay [11] and in assay [12] was “inactive” each time. For the same molecule, in assay [13], the Potency is 35.5 µM (active).

Regarding `C=C(C)C(=O)OCC1CCCO1` (configuration not stated), the molecule was called inactive in [1] and in [3]. The Potency result in [2], in [4], in assay [9], in [10], in [13] and in [11] was “inactive” in each case. Further, the Potency entry in assay [12] was “inactive”.
